Inconclusive results are not listed. The source made the active and inactive calls. Calls come from the whole dose curve; as a rule, active = well fitted inhibition curve with a large enough effect; inconclusive = small, poorly fitted or top-dose-only effect; inactive = no such curve, though single readings can be large or run the other way.

For one test, the target named is Retinaldehyde dehydrogenase 3 (Homo sapiens) (UniProt P47895). The test is described as follows: qHTS for Inhibitors of the Aldehyde Dehydrogenase Family (ALDH1A3) Primary screen (AID 2061315).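 Note: plate controls were DMSO vehicle for no effect and reference inhibitor for full effect.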 To be noted: ALDH inhibition qHTS; series mostly up to 56 µM; activity change, negative = inhibition: at the top concentration. For orientation: qHTS replaces the single test concentration by a dilution series.
On to `Cc1ccc(NC(=O)C2(c3ccc4c(c3)OC(F)(F)O4)CC2)nc1-c1cccc(C(=O)O)c1`, for which the “activity change, negative = inhibition” value is 4.78% (inactive).

For the compound `COc1c2c(c(CO)c3c1C(=O)OC3)OC1(C)CCC3(O)C(C)(C)OC(=O)CCC3(C)C1C2` (stereo unspecified), the “activity change, negative = inhibition” value was 4.38% [at 28 µM] (inactive).

For `Clc1cccc(-n2nnnc2NCc2ccccc2Oc2ccccn2)c1Cl`, the “activity change, negative = inhibition” value was -7.7% (inactive).

As to `COC(=O)[C@H](O)[C@H]1C(C)(C)[C@H](OC(=O)C(C)C)[C@@]2(O)C(=O)[C@]1(C)C1CC[C@]3(C)C(CC(=O)O[C@H]3c3ccoc3)[C@]13O[C@@H]32` (stereo partly specified), the “activity change, negative = inhibition” value is 19.3% [at 16.9 µM] (inactive).

Regarding `Nc1nc(O)c(C2=C3C(=Nc4ccccc43)C(=O)NCC2)[nH]1`, the “activity change, negative = inhibition” value was -1.44% (inactive).

In the case of `CC1CC(=O)C2=C(C1)C1OC1C1(O)C2C(=O)c2cccc(O)c2C1O` (stereo unspecified), the “activity change, negative = inhibition” value was -19.3% (inactive).

Test system in a further test: not listed separately
The test is described as follows: BET inhibitor-based combinations targeting novel dependencies in MECOM-rearranged (r) AML: SET-2 cell line (AID 2202231).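 For viability: plate controls were DMSO treated cells for no effect and wells without cells for full effect.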 Note: nearly all actives have a fitted effect of over 35% in size. Note: potency is the fitted concentration of half-maximal effect. The conditions noted are these: SET-2 AML cells viability, CellTiter-Glo luminescence, 48 h; viability: hits give low values, concentration not given here. The essentials: (§1)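 AML cell lines seeded at 500 cells/well, treated with 11-point dose curves for 48 h. Viability by CellTiter-Glo luminescence, normalised to DMSO and empty wells; activity expressed as AUC and per-cell-line Z-transformed AUC.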
With `COc1ccc2c(OCc3nnc4ccc(-c5ccccc5)nn34)ccnc2c1`, the viability was 116% (inactive).

`COc1nc(C)cnc1NS(=O)(=O)c1cccnc1-c1ccc(-c2nnco2)cc1`: the viability was 115% (inactive).

Consider `COCCN1CCN(Cc2ccc(-c3n[nH]c4c3C(=O)c3c(NC(=O)NN5CCOCC5)cccc3-4)cc2)CC1`, for which the Potency is 417 nM (active).

With `Nc1ncnc2c1c(-c1cnc3[nH]ccc3c1)nn2C1CCCC1`, the Potency was 3720 nM (active).

`COC(=O)Nc1nc2ccc(C(=O)c3ccc(F)cc3)cc2[nH]1`: the Potency is 833 nM (active).

`Cc1cc(Nc2nc(N[C@@H](C)c3ncc(F)cn3)ncc2Cl)n[nH]1`: the Potency was 1480 nM (active).

Regarding `Cc1ccc2nc(NC(=O)CSc3nc4c(c(=O)n3-c3ccccc3)SCC4)sc2c1`, the viability was 114% (inactive).

On to `CC(C)CNc1ccnc(NCc2csc(-c3ccccc3)n2)n1`, for which the Potency is 11800 nM (active).

As to `NC(=O)c1cccc2cn(-c3ccc([C@@H]4CCCNC4)cc3)nc12`, the Potency is 14800 nM (active).

For `Cc1ccc(NC(=O)C2(c3ccc4c(c3)OC(F)(F)O4)CC2)nc1-c1cccc(C(=O)O)c1`, the viability was 94.8% (inactive).

Regarding `Clc1cccc(-n2nnnc2NCc2ccccc2Oc2ccccn2)c1Cl`, the viability was 103% (inactive).

Test system in a further test: not listed separately
Put plainly: BET inhibitor-based combinations targeting novel dependencies in MECOM-rearranged (r) AML: OCI-AML3 cell line (AID 2202232).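 For viability (% of control): plate controls were DMSO vehicle wells for no effect and wells without cells for full effect.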 Note: nearly all actives have a fitted effect of over 35% in size. Note: potency is the fitted concentration of half-maximal effect. To be noted: CellTiter-Glo luminescence, 48 h; Potency: OCI-AML3 viability; series mostly up to 46 µM; viability (% of control): at the top concentration. A digest of the protocol:
as §1
Consider `COc1ccc2c(OCc3nnc4ccc(-c5ccccc5)nn34)ccnc2c1`, for which the “viability (% of control)” value was 126% (inactive).

For `COc1nc(C)cnc1NS(=O)(=O)c1cccnc1-c1ccc(-c2nnco2)cc1`, the “viability (% of control)” value was 115% (inactive).

As for `COCCN1CCN(Cc2ccc(-c3n[nH]c4c3C(=O)c3c(NC(=O)NN5CCOCC5)cccc3-4)cc2)CC1`, the Potency was 166 nM (active).

For the compound `COC(=O)Nc1nc2ccc(C(=O)c3ccc(F)cc3)cc2[nH]1`, the Potency was 590 nM (active).

Take `Cc1cc(Nc2nc(N[C@@H](C)c3ncc(F)cn3)ncc2Cl)n[nH]1`: the Potency is 1320 nM (active).

For `CC(C)CNc1ccnc(NCc2csc(-c3ccccc3)n2)n1`, the Potency is 8330 nM (active).

As to `COCCCOc1ccnc(CS(=O)c2nc3ccccc3[nH]2)c1C` (stereo unspecified), the “viability (% of control)” value is 82% (inactive).

On to `CCOC(=O)C1=C(C)NC2=C(C(=O)CC(C)(C)C2)C1c1ccc(-c2ccccc2)cc1` (stereo unspecified), for which the Potency was 13200 nM (active).

Regarding `Cc1ccc(NC(=O)C2(c3ccc4c(c3)OC(F)(F)O4)CC2)nc1-c1cccc(C(=O)O)c1`, the “viability (% of control)” value is 99.4% (inactive).

In general, viability refers to a read-out of living cells in per cent, often relative to untreated cells.

(Values after PubChem BioAssay (NCATS).)
